GAA850 FXN act – FXN promoter activators, primary screen, cell-based, luciferase luminescence, HEK293 lucGAA850. HEK293 lucGAA850 FXN promoter luciferase reporter, 24 h; percent of 10 µM SAHA response. activation, % at 6 µM. 0.56% of 360,000 active. AID 540364, 2011;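 active means activation above the average of all compounds screened plus 3 SD, cutoff fixed separately per campaign, cut at about 7.5% in these data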;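 further: 0% = DMSO wells and 100% = 10 µM SAHA wells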
AHR act – AHR activators, primary screen, cell-based, luminescence, luciferase reporter, human; Aryl hydrocarbon receptor (Homo sapiens), P35869; AID 2796, 2010; 2.5% of 320,000 active; AHR-responsive luciferase reporter cells; activation, % at 5 µM; in the data active means activation above about 47%;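 further: 0% = vehicle wells and 100% = reference agonist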
Target sequence (P35869 whole entry, looked up): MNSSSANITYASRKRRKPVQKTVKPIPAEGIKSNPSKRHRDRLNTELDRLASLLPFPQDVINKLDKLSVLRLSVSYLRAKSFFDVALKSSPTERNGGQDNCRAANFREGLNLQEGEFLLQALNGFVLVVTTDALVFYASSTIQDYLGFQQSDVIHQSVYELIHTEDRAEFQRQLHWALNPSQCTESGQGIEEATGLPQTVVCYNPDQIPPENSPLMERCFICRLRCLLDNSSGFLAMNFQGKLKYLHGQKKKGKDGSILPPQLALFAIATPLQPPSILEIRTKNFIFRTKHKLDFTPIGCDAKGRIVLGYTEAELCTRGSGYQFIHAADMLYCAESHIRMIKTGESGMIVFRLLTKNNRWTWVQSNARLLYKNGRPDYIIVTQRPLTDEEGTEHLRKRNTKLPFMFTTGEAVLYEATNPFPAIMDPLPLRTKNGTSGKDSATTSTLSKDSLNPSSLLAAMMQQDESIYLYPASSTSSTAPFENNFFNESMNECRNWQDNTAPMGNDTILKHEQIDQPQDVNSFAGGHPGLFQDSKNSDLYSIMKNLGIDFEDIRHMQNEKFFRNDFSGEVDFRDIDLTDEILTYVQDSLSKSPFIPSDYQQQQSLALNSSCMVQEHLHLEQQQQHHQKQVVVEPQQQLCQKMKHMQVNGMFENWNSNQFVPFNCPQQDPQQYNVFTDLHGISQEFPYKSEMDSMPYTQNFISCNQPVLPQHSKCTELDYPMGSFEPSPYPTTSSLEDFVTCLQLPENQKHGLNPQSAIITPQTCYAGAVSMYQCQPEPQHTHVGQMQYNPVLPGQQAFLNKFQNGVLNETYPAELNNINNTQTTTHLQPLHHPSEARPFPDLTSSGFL
HSF1 inh – HSF1 inhibitors in luciferase reporter cells, primary screen, cell-based, NIH3T3, luminescence. NIH3T3-HGL HSE-luciferase, MG132-induced, luminescence 8 h; stronger effect = lower value. activity change, negative = inhibition, % at 7.5 µM (by protocol). 0.77% of 300,000 active;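 active means more than half of replicate wells show activity change below -50%, luminescence cut by over half; inconclusive means some wells, but at most half, below -50%; inactive means no replicate well below -50%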;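 further: luciferase reports HSF-1 transcriptional activity via heat shock element; 0% = median of DMSO wells and -100% = zero luminescence signal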
HSF-1 act – HSF-1 activators, primary screen, NIH3T3-HGL cells, MG132 stress, luminescence, single point; 1.7% of 300,000 active; activation, % at 9 µM; NIH3T3-HGL HSF-1 luciferase reporter, 8 h; 100% = twice DMSO control signal;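 active means mean replicate activation of at least 50% with a set share of replicates each reaching 50%; inconclusive means only one of those two conditions met; inactive means mean below 50% and too few replicates reaching it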;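 further: 0% = median of the neutral control wells and 100% = twice that signal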
* = called active by the depositor; u = inconclusive; x = no result shown. Compounds with a hit are over-represented: about 4.6% of the library has one in this group of screens.

SMILES | GAA850 FXN act | AHR act | HSF1 inh | HSF-1 act
CCOC(=O)c1[nH]cc(-c2ccccc2)c1N1CCOCC1 | 1 | 49* | x | x
CN(C)C(=O)N1CCC(C(=O)NCc2ccc(F)cc2Cl)CC1 | 1 | -4 | -69* | -73
CC(=O)Nc1cccc(NC(=O)CSc2nnc(Cc3cccn3C)n2-c2ccc(F)cc2)c1 | -1 | -1 | -65* | -72
CN(C)S(=O)(=O)c1cccc(NC(=O)c2cncc(Br)c2)c1 | 0 | 17 | 0 | -3
Cc1cccc(NC(=S)N(CCN(C)C)Cc2cccs2)c1 | 1 | 4 | -1 | 20
CC(C)C(=O)Nc1cccc(NC(=S)NC(=O)c2ccccc2Cl)c1 | 3 | 4 | 1 | 20
Clc1cccc(C2Nc3cccc4cccc(c34)N2)c1Cl | 0 | 59* | 3 | 2
Cc1cc(C)c2c(N)c(C(=O)c3cccc(Cl)c3)sc2n1 | -2 | 48* | -3 | 13
CCOC(=O)C1=NNC(C(=O)c2ccc(C)cc2)C1c1ccc(C)cc1 (centres undefined) | 2 | -2 | 18 | 23
COc1ccc2cc(-c3ccccc3)ncc2c1 | 4 | 22 | 35 | 75*
Clc1nc(Oc2ccccc2)nc(-c2cn(-c3ccccc3)c3ccccc23)n1 | -2 | 8 | -17 | x
O=C(CN1C2=NCCN2c2ccccc21)c1ccc2c(c1)OCO2 | -1 | 7 | 4 | -8
Cc1c(C(=O)Nc2cnccn2)oc2ccccc12 | -1 | 93* | 5 | 8
CC(C)CC(=O)NC(Nc1ccccc1F)C(Cl)(Cl)Cl (centres undefined) | 0 | 0 | 3 | 7
N=c1scc(-c2ccccc2)n1/N=C/c1ccco1 | x | 28 | 0 | 21
O=C(Nc1ccc(F)cc1)Nc1csc2ccccc12 | 0 | 75* | 41 | 61*
CCC(C)(C)C1CCC(=NNc2nc3ccccc3[nH]2)CC1 (centres undefined) | 1 | 50* | -12 | -19
COc1ccc(-c2nc(CCl)cs2)cc1OC | 1 | 14 | -4 | 14
O=C(CN1C(=O)C2C3c4ccccc4C(c4ccccc43)C2C1=O)N1CCOCC1 (centres undefined) | -1 | 0 | -2 | 1
COc1ccccc1Nc1nc(N)nc(CSc2ncccn2)n1 | 1 | 8 | -5 | 6
CCOC(=O)N1CCN(CC(=O)Nc2c(C(=O)OC)[nH]c3ccc(Cl)cc23)CC1 | -2 | 6 | -8 | -5
CCN1CCN(c2cc(C)c3cc(NC(=S)N4CCCC(C)C4)ccc3n2)CC1 (centres undefined) | -11 | 3 | -79* | -82
CCN(CC)S(=O)(=O)c1ccc(N2CCOCC2)c(NC(=O)c2cc3ccccc3oc2=O)c1 | 1 | -4 | 27 | 69*
CCOC(=O)c1c(C)n(C)c2ccc(OC)c(NC(=O)CN3CCSCC3)c12 | -1 | 7 | -91* | -93
CCON1C(=O)C(C)(C)N(OCC)C(=O)C1(C)C | 2 | -1 | -1 | 5
SMILES | GAA850 FXN act | AHR act | HSF1 inh | HSF-1 act
COc1cc(OC)nc(Oc2ccccc2C(=O)Oc2ccc(Cl)cc2)n1 | -1 | 2 | -86* | -90
CCc1cccc(C)c1NC(=O)c1cc(C)oc1C | 0 | 16 | -3 | 3
NNC(=O)c1cc2c(s1)-c1cc(Cl)ccc1SC2 | 3 | 64* | -1 | -8
CCn1c(SCc2ccccc2)nc2ccccc2c1=O | 2 | 4 | -1 | 1
Cc1c(C(=O)Nc2ccc(Cl)cn2)oc2ccccc12 | -1 | 64* | 10 | 9
CCOC(=O)C1C(=O)OC(C)(C)C1C(C)C(=O)c1ccc(C)cc1 (centres undefined) | -2 | -1 | -52* | -59
COc1ccc(-c2sc3ccc(OC)cc3c2-c2ccc(O)cc2)cc1 | 1 | 65* | x | x
C=CCN(c1ccccc1)S(=O)(=O)c1ccc2c(c1)oc(=O)n2C | -2 | 7 | -1 | 15
CC(C)CCNC(=O)c1ccc2c(SCC(=O)O)c3c(nc2c1)CCCC3 | -2 | -1 | 17 | 62*
Nc1n[nH]c(-c2ccccc2)n1 | 3 | 5 | -13 | -5
Cc1cccc(C)c1NC(=O)CN1C(=O)NC(C)(CCc2ccccc2)C1=O (centres undefined) | 0 | 1 | -91* | -92
O=C(Nc1ccc2oc(-c3ccccc3)nc2c1)c1cccs1 | 2 | -10 | 44 | 93*
NC(=O)COC(=O)CCCc1nc2ccccc2s1 | 1 | -2 | 2 | 6
Cc1ccc2nc(-c3ccncc3)c(Nc3ccccc3)n2c1 | 5 | 4 | 2 | 27
Cn1cc(C(=O)N/N=C/c2ccc(Br)c([N+](=O)[O-])c2)c2ccccc21 | 0 | 2 | 23 | 55*
CCCCn1c(NC(=O)c2ccccc2)nc2ccccc21 | 1 | 73* | -19 | -10
Cc1ccc(-c2nc(Nc3cccc(C)c3)sc2CC(=O)O)cc1 | 4 | 22 | -9 | -20
CCc1nc(Nc2ccc3c(c2)OCO3)c2oc3ccccc3c2n1 | 1 | 96* | -3 | -7
O=C(Nc1ccc(F)cc1)c1ccccc1 | 2 | 1 | 29 | 65*
N/C(=N\OC(=O)c1ccccc1F)c1ccc([N+](=O)[O-])cc1 | 2 | -4 | 17 | 31
O=C(N/N=C/c1ccc(F)cc1)c1ccc(OCc2ccccc2)cc1 | 1 | -1 | -75* | -82
CCN(CC)C(=O)C1CCCN(Cc2cccc(Oc3ccccc3)c2)C1 (centres undefined) | -3 | 2 | 9 | 0
CCOc1ccc(N2C(=O)C(Cl)=C(Nc3ccccc3O)C2=O)cc1 | 1 | 15 | 44 | 67*
COc1cc(C)ccc1OCCCON1C(=O)CCC1=O | 1 | 6 | -8 | 2
N#Cc1cnn2c(C(F)(F)F)cc(-c3ccccc3)nc12 | 2 | 60* | -6 | 2
SMILES | GAA850 FXN act | AHR act | HSF1 inh | HSF-1 act
COC(=O)C(Cc1ccccc1)NC(=O)CNC(=O)c1sc2ccccc2c1Cl (centres undefined) | -1 | 3 | -53* | -63
COc1ccc(NC(=O)c2cc(=O)[nH]c(=O)[nH]2)cc1S(=O)(=O)Nc1ccccc1Cl | 2 | 0 | -2 | 2
O=C(CCC(=O)Nc1ccc(F)cc1)N/N=C/c1c[nH]c2ccccc12 | 0 | 50* | -1 | -9
CCN(CC)CC(=O)n1c2c(c3ccccc31)CCCC2 | 2 | 1 | -2 | -1
CCOC(=O)c1ccc(NC(=O)Nc2nncs2)cc1 | -3 | x | x | x
C[C@H]1CN([C@@H](C)CO)C(=O)Cc2cc(NC(=O)Cc3cn(C)c4ccccc34)ccc2O[C@@H]1CN(C)S(=O)(=O)c1cn(C)cn1 | 1 | 12 | x | x
O=C(Cc1cccs1)Nc1nnc(Cc2ccccc2)s1 | 0 | 43 | 3 | 2

Screening data deposited in PubChem by several laboratories.
